# Reference: PubChem BioAssay (NCI)
# About 83,000 compounds went through this panel and 20% of them were active in at least one assay; those are over-represented in the sample as a whole.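 Values shown are percent growth following 48 h exposure of cells in 96-well plates to a single concentration of compound; below 10 was considered active.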 Activity calls are given as the source filed them.
# System: NCI-H23 lung
# Experiment: NCI-60 one-dose screen, 48 h (100 = growth as untreated, 0 = no growth, -100 = all killed)
# Conditions: 10 µM unless noted
row,Compound,growth
1,O=C1CC(c2ccc(O)c(O)c2)Oc2cc(O)c([C@@H]3O[C@H](CO)[C@@H](O)[C@H](O)[C@H]3O)c(O)c21 (stereo partly drawn),106% (inactive)
2,O=C(NCc1ccccc1)c1ccc2c(c1)NC(=O)[C@@H]1CCCN21,90.6% (inactive)
3,CCc1ccc(OCc2ccccc2C(=O)Nc2ccc3nc(C)cc(N)c3c2)cc1,-73.2% (active)
4,CSc1cccc(NC(=O)Nc2nc3c(C)cccc3s2)c1,90.2% (inactive)
5,COC(=O)[C@]1(C)CCC[C@]2(C)[C@H]3C[C@H]4C(C(C)C)=C[C@]3(CC[C@H]21)[C@@H]1C(=O)N(CCC#N)C(=O)[C@@H]14,93.7% (inactive)
6,CC1=C(CCCOC(=O)NCCCl)C2=C(C)C3(CC3)[C@@](C)(O)C(=O)C2=C1,-0.524% (active)
7,COc1ccc2[nH]c(-c3ccccc3)c(C=C(C#N)C#N)c2c1,23.4% (inactive)
8,Cc1nn(-c2ccc(-c3ccc(OC(F)(F)F)cc3)cc2)c2nc(-c3ccccc3)nc(N)c12,97.7% (inactive)
9,O=S(=O)(O)c1ccc(N=NSc2ccc3ccccc3c2)cc1,93.4% (inactive)
10,O=c1c2ccccc2n(CC(O)CN2CCCC2)c2c(Br)cccc12 (stereo not drawn),131% (inactive)
11,CS(=O)(=O)O[C@@H]1C(=O)N(c2cc3c4ccccc4ccc3c3ccccc23)[C@H]1c1ccc(F)cn1,49.5% (inactive)
12,CC(C)(C)c1nn(-c2ccccc2)c2c1COCN2Cc1ccc(Cl)cc1,84.7% (inactive)
13,Cc1cc(NC(=O)CNc2nc(Oc3ccc(F)cc3)nc(-c3ccc(F)cc3)n2)ccc1Cl,98.1% (inactive)
14,CC(=O)c1cc2c(N)c(C(=O)Nc3ccccn3)sc2nc1C,87.3% (inactive)
15,CCOC(=O)c1sc(/N=C2\NC(=O)/C(=C/c3ccc(N4CCN(C)CC4)cc3)S2)nc1C,99.3% (inactive)
16,O=C(/C(=C/c1ccc([N+](=O)[O-])cc1)SCc1ccc(F)cc1)c1ccc(Cl)cc1,58.9% (inactive)
17,Cc1cnc(-c2ccc(-c3ccc(NC(=O)Nc4c(F)cc(F)cc4F)cc3F)c3c2C(=O)NC3)[nH]1,20.8% (inactive)
18,COc1ccc(Nc2cc(NC(=O)CNc3cc(OC)c(Cl)c(OC)c3Cl)ncn2)cc1,90.2% (inactive)
19,Nc1n[nH]c2cccc(C#Cc3cccc(NC(=O)c4cc(N5CCOCC5)cc(C(F)(F)F)c4)c3)c12,45% (inactive)

row,Compound,growth
1,CC(C)(C)CC(C)(C)Cc1ccc(OCCOCC[N+](C)(C)Cc2ccccc2)cc1,20.7% (inactive)
2,CCOCc1cc(C(C)(C)C)ccc1O,103% (inactive)
3,C=C1C(=O)O[C@H]2[C@H]1CC/C(COC(=O)Nc1nc3ccccc3[nH]1)=C\CC[C@@]1(C)O[C@@H]21,70.9% (inactive)
4,C=C(C)[C@@H]1CC[C@]2(C(=O)n3ccnc3)CC[C@]3(C)[C@H](CC[C@@H]4[C@@]5(C)CCCNC(C)(C)[C@@H]5CC[C@]43C)[C@@H]12,38.8% (inactive)
5,C=C(C)[C@@H]1CC[C@]2(C(=O)O)CC[C@]3(C)[C@H](CC[C@@H]4[C@@]5(C)C[C@@H](CC#Cc6ccccc6C)C(=O)C(C)(C)[C@@H]5CC[C@]43C)[C@@H]12,18.2% (inactive)
6,Clc1ccc2c(NCCCNC3CCCCC3)ccnc2c1,112% (inactive)
7,CN(C)C(CNc1oc(-c2cccc3ccccc23)nc1C#N)c1ccco1 (stereo not drawn),97.1% (inactive)
8,c1cc(CNC23CC4CC(CC(C4)C2)C3)cc(C[N+](Cc2cccc(CNC34CC5CC(CC(C5)C3)C4)c2)(Cc2cccc(CNC34CC5CC(CC(C5)C3)C4)c2)Cc2cccc(CNC34CC5CC(CC(C5)C3)C4)c2)c1 (stereo not drawn),42.1% [42 µM] (inactive)
9,O=C1CCc2ccccc2N1,99.4% (inactive)
10,Cc1cnc(SCc2ccc(Cl)cc2Cl)nc1Nc1ccc(Cl)c(Cl)c1,92.8% (inactive)
11,COc1cc(C2=NN(C(C)=O)C(c3cccc(Nc4ccnc5cc(C(F)(F)F)ccc45)c3)C2)cc(OC)c1OC (stereo not drawn),62.8% (inactive)
12,CCOC(=O)c1c(-c2ccc(O)cc2)c(C#N)c2c(C#N)c(N)nn2c1N,72.6% (inactive)
13,CN(C)CCCn1c2c(c3cc(-c4ccco4)ccc3c1=O)C(=O)c1ccccc1-2,71.8% (inactive)
14,Nc1cc(N)c(S(=O)(=O)O)cc1N=Nc1cc([N+](=O)[O-])ccc1O,94.5% (inactive)
15,COc1cc(/C=N/Nc2nc(-c3ccc(F)cc3)c(C#N)c(N3CCOCC3)n2)ccc1O,108% (inactive)
16,COc1cc(-c2csc(NC(=O)Nc3ccc(Cl)cc3)n2)cc(OC)c1OC,11.3% (inactive)
17,N#CCNc1ccc(C(=O)O)cc1,101% (inactive)
18,CCOC(=O)c1ccc(Nc2ncnc3ccc(NC(=O)c4ccccc4)cc23)cc1,83.7% (inactive)
19,COC(=O)/C=C/c1cc(OC(C)=O)c2c(c1)C(C(=O)OC)C(c1ccc(OC(C)=O)c(OC(C)=O)c1)O2 (stereo not drawn),21.3% (inactive)
